Rab9 promoter act = activators of Rab9 promoter. Huh7 Rab9 promoter-luciferase reporter, luminescence, 24 h. Potency, µM (series often up to 9.22 µM), actives largely listed as activators. 2.8% of 320,000 active; note: nearly all actives have a fitted effect of over 60% in size
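Measured in stably transfected Huh7 cells bearing a Rab9 promoter–luciferase construct: 24 h compound treatment at 37 °C, followed by luminescence detection.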
SMN2 splice up = increases expression of the SMN2 splice variant. HEK293 SMN2-luciferase splicing reporter, luminescence, 30-36 h. Potency, µM (titrated, usually from 46.1 µM), usual class: activators. 2.8% of 210,000 active; note: nearly all actives have a fitted effect of over 55% in size
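HEK293 cells carry an SMN2 minigene-luciferase reporter in which exon 7 inclusion puts luciferase in frame. Cells were seeded at 2000 cells/well, attached for 10-12 hours, then exposed to compounds for 30-36 hours at 37C before ONE-Glo luminescence.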
ELG1 repair inh = ELG1-dependent DNA repair inhibition; HEK293T ELG1-luciferase reporter, luminescence, 16 h; DNA damage induced by 5-fluorouridine; Potency, µM (doses to about 46.1 µM), hits mostly inhibitors; 2.3% of 330,000 active; AID 504467; note: nearly all actives have a fitted effect of over 55% in size
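Step one: seed 2,000 cells per well. Step two: pin-transfer compound or DMSO alongside 5-fluorouridine. Step three: incubate 16 hr, 37 °C, 5% CO2. Step four: add ONE-Glo, wait 30 min, read luminescence.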
ELG1 genotoxic = inducers of genotoxicity in HEK293T ELG1-luciferase cells. Potency, µM (titrated, usually from 46 µM), hits mostly activators. HEK293T ELG1-luciferase reporter, luminescence, 16 h. 1.3% of 330,000 active; note: nearly all actives have a fitted effect of over 60% in size
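Luminescence read-out: rising ELG1-luciferase signal, reflecting elevated ELG1 protein under genetic stress, flags genotoxic compounds. Cells were treated for 16 hr at 37 °C before ONE-Glo detection.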
FLuc counter = counter-screen for miR-21 project: firefly luciferase inhibitors or activators; P08659; 6.9% of 360,000 active; AID 588342; Potency, µM (titrated, usually from 57.5 µM), most hits filed as inhibitors; purified FLuc, Km substrates, luminescence inhibition; note: nearly all actives have a fitted effect of over 55% in size
Target sequence (P08659 whole entry, looked up): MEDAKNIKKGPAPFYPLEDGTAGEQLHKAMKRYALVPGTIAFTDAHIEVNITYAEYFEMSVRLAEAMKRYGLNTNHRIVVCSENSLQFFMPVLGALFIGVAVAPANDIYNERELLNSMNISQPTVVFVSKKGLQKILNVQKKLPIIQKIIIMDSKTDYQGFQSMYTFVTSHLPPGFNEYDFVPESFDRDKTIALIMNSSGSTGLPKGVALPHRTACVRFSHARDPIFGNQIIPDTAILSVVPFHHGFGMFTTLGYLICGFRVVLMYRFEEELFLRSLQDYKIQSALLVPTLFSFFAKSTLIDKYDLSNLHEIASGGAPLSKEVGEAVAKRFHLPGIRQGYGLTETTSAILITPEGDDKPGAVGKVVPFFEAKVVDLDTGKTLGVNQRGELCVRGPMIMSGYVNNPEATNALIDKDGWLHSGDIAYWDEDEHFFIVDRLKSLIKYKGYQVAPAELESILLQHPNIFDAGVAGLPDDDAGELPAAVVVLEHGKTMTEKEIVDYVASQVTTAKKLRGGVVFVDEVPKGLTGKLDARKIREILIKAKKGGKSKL
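Biochemical qHTS of compounds, final roughly 60 µM downward over six points, against 10 nM purified firefly luciferase using Km concentrations of substrates (10 uM D-luciferin, 10 uM ATP) in Tris acetate pH 7.5 buffer; luminescence output.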
NPC1 prom act = NPC1 promoter activation | 2.4% of 320,000 active | Huh7 NPC1 promoter luciferase reporter, 24 h | AID 485313 | Potency, µM (titrated, usually from 9.22 µM), hits mostly activators; note: nearly all actives have a fitted effect of over 60% in size
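Stably transfected Huh7 (NPC1 promoter→luciferase), 1500 cells/well in Opti-MEM + 10% FBS, 2 h settle, then compound 24 h at 37 °C. Luminescence after 10 min with Amplite reagent.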
A number is an active result; . = inactive; ? = inconclusive; / = no result shown. Only some compounds are listed: those with a hit (about 9.2% of all), similar ones and a draw of the others. Calls come from the whole dose curve; as a rule, active = well fitted curve in the direction sought with a large enough effect; inconclusive = small, poorly fitted or top-dose-only effect, or another doubt; inactive = no such curve, though single readings can be large; an effect the other way counts as inactive or inconclusive.

SMILES | Rab9 promoter act | SMN2 splice up | ELG1 repair inh | ELG1 genotoxic | FLuc counter | NPC1 prom act
CCC(C)c1ccc(S(=O)(=O)N2CCN(C(=O)COc3ccc4c(C)cc(=O)oc4c3)CC2)cc1 (stereo not drawn) | . | . | 8.2µM | . | . | .
CCn1c(Cc2ccccc2)nnc1SCC(=O)Nc1ccc(N2CCOCC2)c(Cl)c1 | . | . | . | . | 15.1µM | .
COC(=O)c1sc(NC(=O)c2oc3ccccc3c2C)nc1C | ? | 7.08µM | ? | 2.31µM | ? | ?
COc1ccccc1-c1cc(C(F)(F)F)n2ncc(C(=O)N3CCc4ccccc4C3)c2n1 | . | / | . | . | . | .
CCCc1cc(C(=O)NNC(=S)NCC)c2ccccc2n1 | . | . | . | . | ? | .
COc1cccc(/C=N/NC(=O)CCCC(=O)Nc2ccc(Br)cc2)c1 | . | . | . | . | . | .
Fc1ccccc1-c1nc(-c2ccc(Br)o2)no1 | ? | / | ? | ? | 0.85µM | 0.5µM
CCc1c(-c2ccccc2)nc2ccccc2c1C(=O)NCc1ccc(C)cc1 | / | / | / | / | . | /
CN(C(=O)COC(=O)c1sc2ccccc2c1Cl)C1CCCCC1 | . | . | . | . | ? | .
COc1ccc(CC(=O)NCCc2ccc(Cl)cc2Cl)cc1 | . | . | . | . | . | .
CCOC(=O)c1nc(NCc2ccccc2)sc1C | . | / | ? | . | ? | .
O=C(O/N=C1\CCCc2ccccc21)C1CC1 | . | . | . | . | ? | .
Cc1cccc(C)c1NC(=O)C1CCCN(S(=O)(=O)c2c(C)noc2/C=C/N(C)C)C1 (stereo not drawn) | / | . | / | / | . | /
O=c1oc2ccccc2nc1/C=C(\O)c1ccc(Br)cc1 | . | / | ? | . | 23.9µM | .
O=C(N/N=C/c1coc2ccccc2c1=O)c1ccccc1 | . | . | . | . | 16.9µM | .
CCn1c(=O)sc2cc(NC(=O)c3cccc(OC)c3)ccc21 | / | . | / | / | ? | /
O=C(CCC(=O)c1cccs1)Nc1ccc(N2CCCCC2)cc1 | . | . | . | . | 19µM | .
CCOC(=O)/C(C#N)=C/C=C1/C=CC=CN1C | ? | / | ? | . | ? | .
Cc1c(C(=O)N2CCC(C)CC2)c(S(=O)(=O)Nc2cccc(C#N)c2)c(C)n1C | / | / | / | / | . | /
COc1ccccc1N=Cc1c(C)[nH]n(-c2ccc(C)cc2C)c1=O | . | / | . | . | . | .
CCCOc1ccc(C(=O)CCC(=O)OCC(=O)Nc2cccc(S(N)(=O)=O)c2)cc1 | . | / | ? | . | 11µM | .
COc1ccc(N(CC(=O)NC2CCCCC2)C(=O)c2ccc(C)s2)cc1OC | . | / | . | . | . | .
N#Cc1ccsc1NC(=O)COC(=O)c1cc2ccccc2cc1O | 3.2µM | 22µM | ? | ? | 4.3µM | .
CCc1ccccc1Nc1nn2c(=O)c3ccc(C(=O)NC4CCC(C)CC4)cc3nc2s1 (stereo not drawn) | / | / | / | / | . | /
COc1ccc(OCc2cc(C(=O)NCCN3CCCc4ccccc43)no2)c(Cl)c1 | . | / | ? | . | 24µM | .
SMILES | Rab9 promoter act | SMN2 splice up | ELG1 repair inh | ELG1 genotoxic | FLuc counter | NPC1 prom act
COc1ccc(C(=O)COC(=O)c2nn(C)cc2Cl)cc1 | . | / | ? | ? | 16.9µM | .
COc1ccc(CCN2C(=S)NC3CC2(C)Oc2ccc([N+](=O)[O-])cc23)cc1OC (stereo not drawn) | . | . | 26µM | . | . | .
CC(C)OCCOc1ccc2oc(-c3ccco3)cc(=O)c2c1 | ? | / | ? | . | 24µM | ?
CCS(=O)(=O)N1Cc2ccccc2CC1C(=O)Nc1ccc(C)cc1 (stereo not drawn) | . | . | ? | ? | ? | .
O=C(O)CCC(=O)NCc1cn(-c2ccccc2)nc1-c1cccc(Br)c1 | . | . | . | . | ? | .
Cc1ccn2cc(-c3cc4ccccc4oc3=O)nc2c1 | 0.28µM | / | ? | 0.46µM | 0.43µM | 0.32µM
Cc1cccc(NC(=O)c2nc[nH]c2C(=O)NCCCNC(=O)c2[nH]cnc2C(=O)Nc2cccc(C)c2)c1 | / | / | 9.2µM | . | / | /
CC1N/C(=C\C(=O)c2ccccc2)N(O)C1(C)C (stereo not drawn) | 1.4µM | ? | ? | 8.2µM | 8.5µM | 2.2µM
COCCNC(=O)CCC(=O)N1Cc2cccc(OC)c2Oc2ncccc21 | / | / | / | / | . | /
O=C(Nc1cccc2ccccc12)/C(=C/c1ccc([N+](=O)[O-])cc1)NC(=O)c1ccccc1 | . | . | . | . | . | .
COc1ccc(-c2nc3ccc(C)cc3c(=O)o2)cc1OC | . | / | . | . | 3.38µM | .
COc1ccccc1NC(=O)CSc1oc(-c2ccccc2)nc1S(=O)(=O)c1ccccc1 | / | . | / | / | . | /
Cn1c(SCc2ccccc2)nnc1-c1c[nH]c2ccccc12 | ? | ? | ? | 15µM | 17µM | ?
N#CCSc1ccccc1NC(=O)COc1ccc(-c2nnco2)cc1 | . | / | ? | . | . | .
COc1ccccc1NC(=O)Nc1nc(CC(=O)N2CCN(c3ccccc3OC)CC2)cs1 | . | / | ? | . | 16.9µM | .
Cc1ccc(C(=O)Nc2cccc(NC(=O)c3ccc(C)o3)n2)o1 | . | / | ? | . | 15.1µM | .
N#Cc1c2ccc([N+](=O)[O-])cc2[n+]([O-])n1-c1ccccc1 | . | / | 10µM | ? | / | .
CCC(=O)N1c2ccc(S(=O)(=O)NCc3cccc(OC)c3)cc2CC1C (stereo not drawn) | / | . | / | / | . | /
CCCCN1C(C(=O)c2ccccc2)=C(OC(=O)CC)c2ccccc2S1(=O)=O | / | . | / | / | . | /
O=C(c1cc(-c2ccc(Cl)cc2)on1)N1CCN(c2ccc(F)cc2)CC1 | . | / | . | . | . | .
COc1ccc(/C=C/C(=O)OCC(=O)Nc2ccc(Cl)c(S(=O)(=O)N(C)C)c2)cc1OC | . | . | ? | . | 23.9µM | .
CCOc1ccc(CNCc2c(C(=O)O)c(C)n(Cc3ccc(F)cc3Cl)c2C)cc1 | / | . | / | / | . | /
CCN(CC)c1ccc(/C=N/NC(=O)c2c[nH]c3ccccc23)cc1 | . | . | . | . | 10.7µM | .
Cc1cc(C)n(CCN(C)Cc2nc(Cc3ccccc3F)no2)n1 | ? | / | ? | ? | 4.78µM | ?
O=C(Nc1ccsc1C(=O)O)c1ccccc1 | . | / | ? | . | 24µM | .
COc1ccc(/C=C2\SC(=NCc3ccccc3)N(Cc3ccccc3)C2=O)cc1OC | . | . | 13µM | . | . | .
Cn1c2ccccc2c(=O)c2cc(C#Cc3ccccn3)ccc21 | 5µM | / | ? | ? | 3µM | 2.5µM
Cc1ccc(-c2nc3nc(C)cc(N4CCN(c5cccc(C)c5)C(C)C4)n3n2)cc1 (stereo not drawn) | / | . | / | / | 8.49µM | /
CCOc1ccc(-c2cc(OC(=O)c3ccccc3)c3c(C)oc(C)c3c(=O)c2)cc1 | / | . | / | / | . | /
Cc1cc2cc3c(cc2nc1SCc1ccc(C(=O)O)cc1)OCCO3 | . | . | ? | . | 19µM | .
